Data from PubChem BioAssay AID485346 (Sanford-Burnham Center for Chemical Genomics, 2010).
Out of some 330,000 compounds screened, about 10,000 (3%) were called active. What follows is part of a selection rich in actives, with near analogues and random picks from the rest. Values without a mark were called inactive.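 The calls were made as follows: active = inhibition of at least 50% at 8 µM in the primary screen; inactive = the rest.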

molecular target: Protein Mdm4 (Homo sapiens) + E3 ubiquitin-protein ligase Mdm2 (Homo sapiens) (UniProt O15151+Q00987); experiment: disruptors of Mdm2/MdmX RING complex – cell-based, luminescence, split luciferase, SaOS-2, uHTS, primary screen (AID 485346); conditions: SaOS-2 split-luciferase Mdm2/MdmX complementation, at 8 µM, active compounds read high
Sequence (O15151 whole entry, looked up): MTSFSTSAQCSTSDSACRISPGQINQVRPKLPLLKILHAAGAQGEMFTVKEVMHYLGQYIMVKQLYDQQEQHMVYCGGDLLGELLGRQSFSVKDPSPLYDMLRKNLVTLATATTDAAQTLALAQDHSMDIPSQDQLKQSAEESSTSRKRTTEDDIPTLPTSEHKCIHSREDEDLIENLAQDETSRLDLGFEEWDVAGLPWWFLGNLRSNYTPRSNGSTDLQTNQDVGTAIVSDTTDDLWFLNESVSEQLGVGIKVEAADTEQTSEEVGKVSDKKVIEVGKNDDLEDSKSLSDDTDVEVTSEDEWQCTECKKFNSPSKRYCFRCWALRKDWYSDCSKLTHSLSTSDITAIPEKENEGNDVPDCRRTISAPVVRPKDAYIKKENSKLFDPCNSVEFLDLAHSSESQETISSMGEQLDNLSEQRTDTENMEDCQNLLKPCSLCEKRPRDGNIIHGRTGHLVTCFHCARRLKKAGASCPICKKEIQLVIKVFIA
Sequence (Q00987 whole entry, looked up): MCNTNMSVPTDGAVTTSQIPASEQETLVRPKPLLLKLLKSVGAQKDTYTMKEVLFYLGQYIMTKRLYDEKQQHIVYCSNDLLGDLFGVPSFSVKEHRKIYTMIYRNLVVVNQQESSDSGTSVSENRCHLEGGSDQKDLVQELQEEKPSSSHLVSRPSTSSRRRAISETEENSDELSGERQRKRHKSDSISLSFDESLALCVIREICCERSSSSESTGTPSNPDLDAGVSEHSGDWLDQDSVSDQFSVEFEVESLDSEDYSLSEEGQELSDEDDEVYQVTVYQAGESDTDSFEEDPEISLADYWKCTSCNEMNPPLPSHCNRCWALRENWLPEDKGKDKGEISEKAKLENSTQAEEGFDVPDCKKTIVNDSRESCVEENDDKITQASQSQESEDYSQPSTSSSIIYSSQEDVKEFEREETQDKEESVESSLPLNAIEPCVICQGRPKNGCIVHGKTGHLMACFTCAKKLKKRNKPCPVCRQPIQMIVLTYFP

| Compound | inhibition |
| --- | --- |
| Cc1ccc(C(=O)NCC(=O)NCc2cc(=O)n(C)c(=O)n2C)cc1 | -0.269% |
| O=c1c([N+](=O)[O-])cccn1Cc1ccc(F)cc1Cl | 10.4% |
| CCC(CC)c1nnc(NC(=O)c2nn(C)c(=O)c3ccccc23)s1 | -51.8% |
| CC(Oc1cccc(Cl)c1)C(=O)NC1CC(C)(C)NC(C)(C)C1 (stereo not given) | 12.5% |
| CCOc1cc(NC(=S)NCc2ccco2)c(OCC)cc1NC(=O)c1ccco1 | 9.15% |
| Cc1ccc(S(=O)(=O)/N=S(\C)C(C)C)cc1 (stereo not given) | 20.8% |
| Cn1c2ccccc2c(=O)c2c(O)cccc21 | 5.57% |
| CC(C)NC(=O)C(=O)NCCCOC(C)C | 7.36% |
| Cc1ccc(C(=O)O)cc1S(=O)(=O)NCC1CCCO1 (stereo not given) | -63.3% |
| Cc1ccc(C(=O)/C=C/c2c(C)nn(-c3ccccc3)c2Cl)cc1 | 7.37% |
| Cc1cccc(OCC(O)CN2CCN(S(=O)(=O)c3ccc(C)cc3C)CC2)c1 (stereo not given) | -4.83% |
| Cc1ccc(NC(=O)Nc2ccccc2)c(Br)c1 | -41.3% |
| C/C(=N\N=C(N)N)c1ccc(Cl)cc1 | 52% (active) |
| Oc1ccc(/C=N/Nc2ccc(C(F)(F)F)cn2)cc1O | -9.44% |
| CCCC(=O)Nc1ccc(C(=O)N/N=C/c2ccc[nH]2)cc1 | 70.3% (active) |
| COc1ccc(C(C)=O)cc1CSc1nc2nc(C)cc(C)n2n1 | -8.43% |
| S=c1[nH]c(-c2cccs2)cn1-c1ccccc1 | -16.2% |
| O=C1NC(c2ccccc2)Oc2ccccc21 (stereo not given) | 12.9% |
| Cc1ccc(NC(=O)C(=O)NCC2CCN(C(=O)c3cccc([N+](=O)[O-])c3)CC2)cc1 | -4.26% |
| CC(C)(C)OC(=O)NNc1c2ccccc2nc2ccccc12 | 95.7% (active) |

| Compound | inhibition |
| --- | --- |
| CCn1c2ccccc2c2cc(NC(=O)COC(=O)c3cc(S(=O)(=O)N4CCCCC4)ccc3Cl)ccc21 | 17.9% |
| COc1ccc(CS(=O)/C(Cl)=C(/Cl)C(=O)Nc2ccc(OC)nc2)cc1 (stereo not given) | 97.2% (active) |
| CC(C)NC(=O)c1ccccc1S(=O)c1ccccc1C#N (stereo not given) | -7.43% |
| O=C(c1ccc(-n2cnnn2)cc1)N1CCN(C(c2ccccc2)c2ccccc2)CC1 | 12.3% |
| Cc1csc(NC(=O)C2CCN(S(=O)(=O)c3ccccc3)CC2)n1 | -1.69% |
| CC(C)c1ccc(Cc2nnc(NCCCO)[nH]c2=O)cc1 | -3.05% |
| CC(C)CC(CCc1ccccc1)OS(N)(=O)=O (stereo not given) | -32.9% |
| CSc1nnc(NC(=O)c2nc(S(=O)(=O)Cc3ccc(C)cc3)ncc2Cl)s1 | 98.2% (active) |
| Cc1ccccc1OCC(=O)Nc1ccc(S(=O)(=O)N2CCOCC2)cc1 | -21.2% |
| CN1C(=O)[C@H]2[C@@H](/C=C/c3ccccc3)N3C(=O)CN(Cc4ccc(-c5ccccc5)cc4)C(=O)[C@@]3(C)[C@H]2C1=O | 22.2% |
| COc1ccccc1-c1sc2ccccc2c1C#CC1(O)CCCCC1 | 12% |
| CC(=O)c1c(OCC(=O)N(C)C2CCCCC2)ccc2c(C)cc(=O)oc12 | 4.3% |
| O=C1CCC/C=C/C[C@@H](CC(=O)N(CCO)Cc2ccccc2)C(=O)NC[C@H](c2ccccc2)O1 | -21.8% |
| COC(=O)C1CCN(C(=O)COC(=O)c2cc(S(=O)(=O)N3CCOCC3)ccc2C)CC1 | 1.32% |
| CC(OC(=O)c1cc2ccccc2o1)C(=O)Nc1ccc(N2CCOCC2)cc1 (stereo not given) | 11.3% |
| CCCCCCCCCCOC(=O)Cn1c(COc2ccc(C)cc2)[n+](C)c2ccccc21 | 91.9% (active) |
| CC(=O)Oc1c(C(=O)c2nnc(C)o2)c(=O)n(Cc2ccccc2)c2ccccc12 | 53.7% (active) |
| O=C(COC(=O)CCCN1C(=O)c2cccc3cccc(c23)C1=O)NC1CCS(=O)(=O)C1 (stereo not given) | -2.87% |
| O=C(COC(=O)c1cc(-c2cccs2)nn1-c1ccccc1)Nc1cc([N+](=O)[O-])ccc1Cl | -2.96% |
| Cc1ccc2nc(-c3ccncc3)cc(C(=O)Nc3ccc(OC(F)F)cc3)c2c1 | 37.3% |

| Compound | inhibition |
| --- | --- |
| CC(=O)Nc1c2c(nn1-c1cccc(C)c1)CSC2 | 18% |
| CCCCC(O)(CCCC)C(=O)NN(C(=O)CCl)c1ccccc1 | 87.3% (active) |
| O=C(/C=C/c1ccccc1[N+](=O)[O-])OCC(=O)N1CCCC1 | 15% |
| CCN(CC)c1ccc(C(=O)c2cnc(/N=C/N(C)C)s2)cc1 | -23.2% |
| O=C(NNc1cc(Cl)ccc1Cl)c1cccnc1Cl | 9.63% |
| CC(=O)Nc1ccc(S(=O)(=O)Nc2ccc(N3CCOCC3)c(F)c2)cc1 | -7.04% |
| CC(=O)C(CC(=O)N1CCCC1)C(=O)Nc1ccc(Cl)cc1 (stereo not given) | -3.54% |
| O=C(N/N=C/c1sc(N2CCCCC2)nc1-c1cccs1)c1cccnc1 | 57.4% (active) |
| N#Cc1cccc(NC(=O)COC(=O)c2ccccc2C(=O)c2ccc(Cl)c([N+](=O)[O-])c2)c1 | 98.1% (active) |
| O=C(/C=C/Sc1ncn[nH]1)c1ccc(Cl)cc1 | 97.6% (active) |
| CSc1nc2ccc(NC(=O)c3c(F)cccc3F)cc2s1 | -79.2% |
| C/C(=N\NC(=O)c1cc(-c2ccc(O)cc2)nc2ccccc12)c1cccnc1 | -9.48% |
| CCOC(=O)COn1c(=O)c(-c2ccc(OCC)cc2)[n+]([O-])c2ccccc21 | -23.1% |
| CCCCc1nc2ccccc2c(=O)n1NC(=O)c1c(O)c2cccc3c2n(c1=O)CC3 | 27% |
| CCCCn1c(N)c(N(CC)C(=O)/C=C/c2ccco2)c(=O)[nH]c1=O | 15.3% |
| COc1ccc(S(=O)(=O)N2CCOCC2)cc1NC(=O)c1ccc(OCC(C)C)c(OC)c1 | 38.4% |
| N#Cc1c(NCCO)ccc([N+](=O)[O-])c1NCCO | -1.81% |
| C=C(C)COc1ccc(-c2n[nH]c(C)c2-c2ccccc2)c(O)c1 | 53.7% (active) |
| O=C(Nc1nnc(-c2ccccc2F)s1)c1ccccc1F | 54.1% (active) |
| Cn1c(N)cc(-c2ccc(F)cc2)c(C#N)c1=O | 14% |
